13 molecules from PubChem BioAssay can be followed below.

Values joined by “and” are separate entries in the source; they are usually repeats but may differ in a detail not shown here. Equal values may be shown once. This is one part of the list. Active and inactive are the calls of the source. Unless noted, no stated cut-off is given here; in the data, active means inhibition above about 20%; inactive means the rest.

The term inhibition denotes the relative decrease from the control value, in per cent.

System in one assay: not listed separately
Put plainly: StAR promoter reporter inhibitors, counter-screen for LRH-1 inverse agonist project, cell-based, luminescence, high throughput (AID 651611; in the data active means inhibition above about 28%). The conditions noted are these: StAR promoter luciferase reporter counterscreen, at 3.6 µM, active compounds read high. Background: The purpose of a counterscreen is to sort out artefacts and off-target activity.
With `O=C(Nc1ccccc1Cl)/C(Cl)=C(\Cl)S(=O)c1ccccc1` (stereo not drawn), the inhibition is 57.7% (active).

On to `NC1=CC(=O)C(=O)c2cccnc21`, for which the inhibition is 35.9% (active).

With `CCCCCCCCn1c2c(c(=N)c3c1CCC3)CCCC2`, the inhibition is 78.1% (active).

As to `COc1ccc2[nH]c3c(C)c4cc[n+](C)cc4c(C)c3c2c1`, the inhibition is 49.8% (active).

Another assay deals with Nuclear receptor subfamily 5 group A member 2 (Homo sapiens) (UniProt O00482). Put plainly: LRH-1 (NR5A2) inverse agonists, retest, confirmation, cell-based, luminescence (AID 651613; in the data active means inhibition above about 42%;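 further: HEK293T cells co-transfected with LRH-1 and StAR promoter luciferase reporter; 0% = vehicle wells and 100% = parental cells lacking receptor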). The conditions noted are these: cell-based LRH-1 luciferase reporter, inverse agonism; at 3.6 µM; active compounds read high. (In a reporter assay the amount or activity of a reporter protein is the signal.)
Nuclear receptor subfamily 5 group A member 2 (Homo sapiens), sequence (O00482 whole entry, looked up): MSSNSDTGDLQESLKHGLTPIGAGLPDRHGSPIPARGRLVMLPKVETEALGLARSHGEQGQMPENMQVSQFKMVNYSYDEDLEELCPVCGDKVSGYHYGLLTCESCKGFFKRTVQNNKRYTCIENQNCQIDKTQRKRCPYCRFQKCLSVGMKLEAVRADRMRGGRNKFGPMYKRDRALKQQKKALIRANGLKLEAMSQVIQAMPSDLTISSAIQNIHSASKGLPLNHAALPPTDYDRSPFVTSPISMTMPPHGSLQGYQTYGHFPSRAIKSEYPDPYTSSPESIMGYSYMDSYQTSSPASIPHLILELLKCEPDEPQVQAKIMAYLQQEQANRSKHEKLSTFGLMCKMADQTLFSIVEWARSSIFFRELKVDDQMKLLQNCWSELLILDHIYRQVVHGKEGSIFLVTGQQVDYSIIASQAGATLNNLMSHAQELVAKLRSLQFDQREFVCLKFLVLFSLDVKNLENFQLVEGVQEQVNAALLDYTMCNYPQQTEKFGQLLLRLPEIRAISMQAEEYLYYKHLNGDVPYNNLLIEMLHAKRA
As for `O=C(Nc1ccccc1Cl)/C(Cl)=C(\Cl)S(=O)c1ccccc1` (stereo not drawn), the inhibition is 88.7% (active).

Consider `NC1=CC(=O)C(=O)c2cccnc21`, for which the inhibition was 47.5% (active).

For the molecule `CCCCCCCCn1c2c(c(=N)c3c1CCC3)CCCC2`, the inhibition is 110% (active).

Regarding `COc1ccc2[nH]c3c(C)c4cc[n+](C)cc4c(C)c3c2c1`, the inhibition was 103% (active).

The target of the next assay is Steroidogenic factor 1 (Homo sapiens) (UniProt Q13285). In words: SF1 (NR5A1) inverse agonists, counter-screen for LRH-1 inverse agonist project, cell-based, luminescence, high throughput (AID 651614; in the data active means inhibition above about 44%;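 further: cells cotransfected with StAR promoter reporter and SF1 expression vector; 0% = vehicle on cells with receptor and 100% = vehicle on cells lacking receptor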). The settings on record: cell-based SF1 luciferase reporter, at 3.6 µM, active compounds read high.
Steroidogenic factor 1 (Homo sapiens), sequence (Q13285 whole entry, looked up): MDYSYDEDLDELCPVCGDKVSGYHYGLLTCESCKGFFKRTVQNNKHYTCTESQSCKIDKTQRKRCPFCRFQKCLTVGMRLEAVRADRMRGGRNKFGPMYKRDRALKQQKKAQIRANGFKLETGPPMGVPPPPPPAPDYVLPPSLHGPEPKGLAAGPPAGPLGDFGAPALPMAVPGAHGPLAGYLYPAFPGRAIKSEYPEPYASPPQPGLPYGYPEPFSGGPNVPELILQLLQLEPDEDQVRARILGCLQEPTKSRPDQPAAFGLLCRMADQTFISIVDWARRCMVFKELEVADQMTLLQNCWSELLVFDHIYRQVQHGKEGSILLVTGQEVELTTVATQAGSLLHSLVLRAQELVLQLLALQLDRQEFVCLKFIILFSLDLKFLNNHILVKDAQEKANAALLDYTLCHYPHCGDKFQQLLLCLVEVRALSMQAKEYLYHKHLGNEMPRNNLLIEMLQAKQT
For `O=C(Nc1ccccc1Cl)/C(Cl)=C(\Cl)S(=O)c1ccccc1` (stereo not drawn), the inhibition is 80.1% (active).

Regarding `NC1=CC(=O)C(=O)c2cccnc21`, the inhibition was 45.5% (active).

Turning to `CCCCCCCCn1c2c(c(=N)c3c1CCC3)CCCC2`, the inhibition was 96.5% (active).

As to `COc1ccc2[nH]c3c(C)c4cc[n+](C)cc4c(C)c3c2c1`, the inhibition was 51.9% (active).

System in another assay: not listed separately
Put plainly: VP16 transactivation reporter inhibitors, counter-screen for LRH-1 inverse agonist project, cell-based, luminescence, high throughput (AID 651615; in the data active means inhibition above about 33%). The settings on record: Gal4-VP16 luciferase reporter cells, at 3.6 µM, active compounds read high.
With `O=C(Nc1ccccc1Cl)/C(Cl)=C(\Cl)S(=O)c1ccccc1` (stereo not drawn), the inhibition was 80.8% (active).

Regarding `NC1=CC(=O)C(=O)c2cccnc21`, the inhibition was 8.35% (inactive).

`CCCCCCCCn1c2c(c(=N)c3c1CCC3)CCCC2`: the inhibition is 96.8% (active).

In the case of `COc1ccc2[nH]c3c(C)c4cc[n+](C)cc4c(C)c3c2c1`, the inhibition is 75% (active).

System in the next assay: not listed separately
In words: growth loss of phage-infected RecBCD+ E. coli, confirmation, RecBCD inhibitor project, absorbance, E. coli V66, T4 gene 2 phage (AID 651982;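 active means mean inhibition over triplicates exceeding the hit threshold derived in the original primary screen, cut at about 11% in these data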). The settings on record: E. coli V66 + T4 2- phage, growth OD; at 11.9 µM; active compounds read high.
In the case of `CO/N=C(\C(=O)N[C@@H]1C(=O)N2C(C(=O)O)=C(COC(C)=O)CS[C@H]12)c1csc(N)n1` (stereo in doubt), the inhibition is 100% (active) and 96.2% (active) and 102% (active).

Regarding `C=CC1=C(C(=O)O)N2C(=O)[C@@H](NC(=O)/C(=N\OCC(=O)O)c3csc(N)n3)[C@H]2SC1`, the inhibition was 102% (active).

Take `CN(O)C(=S)c1ccccc1`: the inhibition was 53% (active).

In the case of `C=CC1=C(C(=O)O)N2C(=O)[C@@H](NC(=O)/C(=N/OCC(=O)O)c3csc(N)n3)[C@H]2SC1`, the inhibition is 100% (active).

For the molecule `O=C(NNC(=O)c1ccccc1O)c1ccccc1O`, the inhibition was 25.8% (active).

In the case of `Cn1ccc(=Nc2ccc(NC(=O)c3ccc(N=c4ccn(C)c5ccc([N+](=O)[O-])cc45)cc3)cc2)cc1`, the inhibition was 101% (active).

System in another assay: not listed separately
Put plainly: E. coli viability inhibition, counter-screen for RecBCD inhibitor project, absorbance, high throughput (AID 651983).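 Further: E. coli strain V66 grown with compound alone and no phage infection; 0% = bacteria with DMSO vehicle only.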 The conditions noted are these: absorbance (OD) growth, at 11.9 µM, active compounds read high.
As for `CO/N=C(\C(=O)N[C@@H]1C(=O)N2C(C(=O)O)=C(COC(C)=O)CS[C@H]12)c1csc(N)n1` (stereo in doubt), the inhibition was 102% (active) and 97.1% (active) and 103% (active).

Turning to `C=CC1=C(C(=O)O)N2C(=O)[C@@H](NC(=O)/C(=N\OCC(=O)O)c3csc(N)n3)[C@H]2SC1`, the inhibition was 104% (active).

For `CN(O)C(=S)c1ccccc1`, the inhibition was 62.5% (active).

As to `C=CC1=C(C(=O)O)N2C(=O)[C@@H](NC(=O)/C(=N/OCC(=O)O)c3csc(N)n3)[C@H]2SC1`, the inhibition is 101% (active).

In the case of `O=C(NNC(=O)c1ccccc1O)c1ccccc1O`, the inhibition was 26.4% (active).

Regarding `Cn1ccc(=Nc2ccc(NC(=O)c3ccc(N=c4ccn(C)c5ccc([N+](=O)[O-])cc45)cc3)cc2)cc1`, the inhibition is -7.32% (inactive).

System in a further assay: not listed separately
Put plainly: growth loss of phage-infected AddAB-carrying E. coli, confirmation, counter-screen for RecBCD inhibitor project, absorbance, E. coli V3065, T4 phage (AID 651984;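 active means mean inhibition above the solvent-only control wells' mean plus 3 SD, cut at about 22% in these data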;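 further: higher means less bacterial growth from phage killing when AddAB is blocked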). The settings on record: E. coli expressing H. pylori AddAB + T4 phage, OD growth; at 11.9 µM; active compounds read high; gene 2 mutant T4, recBCD-deleted host.
For the molecule `CO/N=C(\C(=O)N[C@@H]1C(=O)N2C(C(=O)O)=C(COC(C)=O)CS[C@H]12)c1csc(N)n1` (stereo in doubt), the inhibition is 102% (active) and 96.3% (active).

On to `C=CC1=C(C(=O)O)N2C(=O)[C@@H](NC(=O)/C(=N\OCC(=O)O)c3csc(N)n3)[C@H]2SC1`, for which the inhibition is 104% (active).

On to `CN(O)C(=S)c1ccccc1`, for which the inhibition is 84.6% (active).

Regarding `C=CC1=C(C(=O)O)N2C(=O)[C@@H](NC(=O)/C(=N/OCC(=O)O)c3csc(N)n3)[C@H]2SC1`, the inhibition is 101% (active).

Turning to `O=C(NNC(=O)c1ccccc1O)c1ccccc1O`, the inhibition was 38.9% (active).

Take `Cn1ccc(=Nc2ccc(NC(=O)c3ccc(N=c4ccn(C)c5ccc([N+](=O)[O-])cc45)cc3)cc2)cc1`: the inhibition is 102% (active).

System in another assay: not listed separately
In words: compounds interfering with TAMRA-BSA probe, counter-screen for TCR-CD3 interaction inhibitor project, biochemical, fluorescence, TAMRA-labeled BSA (AID 652035; in the data active means inhibition above about 23%;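 further: 0% = buffer low control and 100% = reference high control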). The settings on record: TAMRA-labeled BSA probe fluorescence counterscreen; at 9.4 µM; active compounds read high.
Consider `Cc1ccc(Cc2cnc(N)s2)o1`, for which the inhibition is 0.16% (inactive).

Consider `C=CC1=C(C(=O)O)N2C(=O)[C@@H](NC(=O)/C(=N/OCC(=O)O)c3csc(N)n3)[C@H]2SC1`, for which the inhibition is 6.41% (inactive).

Turning to `O=C(NNC(=O)c1ccccc1O)c1ccccc1O`, the inhibition is 2.97% (inactive).

As for `NC1=CC(=O)C(=O)c2cccnc21`, the inhibition is 6.36% (inactive).

For `Cc1ccccc1NCC(=O)N/N=C\c1ccc([N+](=O)[O-])s1`, the inhibition was 1.19% (inactive).

In the next assay the test system is T-cell receptor (TCR)-CD3 interaction, human. In words: TCR-CD3 interaction inhibitors, retest, confirmation, biochemical, fluorescence, TAMRA-labeled TCR probe (AID 652036; in the data active means inhibition above about 19%). The settings on record: TAMRA-labeled TCR probe fluorescence binding assay; at 9.4 µM; active compounds read high.
Turning to `Cc1ccc(Cc2cnc(N)s2)o1`, the inhibition was 2.57% (inactive).

Turning to `C=CC1=C(C(=O)O)N2C(=O)[C@@H](NC(=O)/C(=N/OCC(=O)O)c3csc(N)n3)[C@H]2SC1`, the inhibition is 20% (active).

`O=C(NNC(=O)c1ccccc1O)c1ccccc1O`: the inhibition was 37.8% (active).

Turning to `NC1=CC(=O)C(=O)c2cccnc21`, the inhibition was 11.5% (inactive).

For the molecule `Cc1ccccc1NCC(=O)N/N=C\c1ccc([N+](=O)[O-])s1`, the inhibition is 7.69% (inactive).

System in the next assay: not listed separately
Put plainly: Gal4-VP16 luciferase reporter inhibitors, counter-screen for COUP-TFII antagonist project, cell-based, luminescence, HEK293 (AID 687007; in the data active means inhibition above about 13%). The settings on record: at 8.5 µM, active compounds read high.
For `COc1ccc2c(c1)c(=Cc1ccc(N(C)C)cc1)c1cc(-c3ccccc3)[n+](C)n12`, the inhibition was 40.1% (active).

As to `CN(O)C(=S)c1ccccc1`, the inhibition is -6.65% (inactive).

As to `O=C(Nc1ccccc1Cl)/C(Cl)=C(\Cl)S(=O)c1ccccc1` (stereo not drawn), the inhibition was 78.8% (active).

In the case of `CCCCCCCCn1c2c(c(=N)c3c1CCC3)CCCC2`, the inhibition is 32.1% (active).
